Data as given in PubChem BioAssay AID2289 (National Center for Advancing Translational Sciences (NCATS), 2010).
In all, about 340,000 compounds went through this assay and about 3,300 (0.97%) were called active. Another 9% or so got no clear call; they are omitted. Calls follow the shape of the dose curve; as a rule, active = well fitted inhibition curve with a large enough effect; inconclusive = small, poorly fitted or top-dose-only effect, or effect the other way; inactive = flat fitted curve, though single readings scatter. The list shows a part of the results.

Assay: qHTS Assay for Modulators of miRNAs and/or Inhibitors of miR-21; also: nearly all actives have a fitted effect of over 55% in size
Conditions: HeLa miR-21-FLuc reporter, luciferase luminescence, 48 h; actives lower the signal
Method in brief: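 HeLa cells stably expressing CMV-driven firefly luciferase with a downstream miR-21 binding sequence, endogenously expressing miR-21, were treated with titrations (up to about 40uM final) for 48 hours at 37 degree Celsius. Luciferase luminescence was read after lysis.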
Potency is read from the fitted curve at half-maximal effect.

Potency, active:
O=C(Nc1ccccc1)c1cc2n(n1)C(C(F)(F)F)CC(C1CC1)N2 (centres undefined) 6.56 µM
COc1cccc(Nc2ncnc3sc(C)cc23)c1 6.56 µM
COc1ccc(Nc2cc(Nc3cccc(OC)c3)ncn2)cc1 14.7 µM
COc1ccc(Nc2ncnc3sc(C)cc23)cc1 11.7 µM
COc1cccc(Nc2ncnc3ccccc23)c1 2.33 µM
COc1cccc(Nc2ncnc3sccc23)c1 7.36 µM
COc1ccc(-c2nc(-c3ccncc3)no2)cc1 0.464 µM
COc1ccc(-c2nc(-c3ccc(Br)cc3)no2)c(OC)c1 0.585 µM
Cc1ccc(-c2nc(-c3ccncc3)no2)cc1C 0.585 µM
CSc1ccccc1-c1nc(-c2ccncc2)no1 1.85 µM
CCOC(=O)Cc1ccc2sc(-c3ccccc3)nc2c1 1.17 µM
COc1ccc(C(C#N)N2N=C(c3ccccc3)CC2c2ccccc2)cc1OC (centres undefined) 10.4 µM
Cc1c(/C=C/C(=O)c2ccccc2O)cnn1C 3.69 µM
N#Cc1nc(/C=C/c2ccccc2)oc1NCCCN1CCOCC1 10.4 µM
COc1ccccc1Nc1nc(N)nc(CSC(=S)N2CCCCC2)n1 14.7 µM
COc1ccc(-c2cn3cc(Cl)ccc3n2)cc1OC 13.1 µM
O=C(COc1ccccc1F)Nc1ccc(-c2nc3ccccc3s2)cc1 1.47 µM
CC(=O)c1c(C)[nH]c(C(=O)Nc2ccc(Cl)cc2F)c1C 2.07 µM
O=C(CCC1CCCN(C(=O)Cc2cccc(F)c2)C1)N1CCN(c2ccccn2)CC1 (centres undefined) 16.5 µM
O=C(COc1ccccc1Cl)Nc1cccnc1 6.56 µM
O=C(Oc1ccc2c(c1)OCO2)c1ccc(F)cc1Cl 16.5 µM
Cc1cccc2nc(COc3ccc(Cl)c4cccnc34)cn12 16.5 µM
c1ccc(C2=NN(c3ccccc3)CC2)cc1 5.21 µM
CCN(CC)CCCNC(=S)Nc1ccc(Br)cc1 2.93 µM
COc1ccc(-c2nc(C#N)c(NC(C)C)o2)cc1 6.56 µM
CCOC(=O)c1cc(-c2ccccc2)sc1N 18.5 µM
CC(C)(C)C(=O)Nc1ccc(-c2nc3ccc(NC(=O)C(C)(C)C)cc3[nH]2)cc1 0.414 µM
O=C(O)c1cccc(N/N=C/c2cccs2)c1 0.0826 µM
COc1ccc(-c2cc(C(=O)c3c(N)n(C)c(=O)n(C)c3=O)c3ccccc3n2)cc1OC 4.65 µM
